PubChem BioAssay (Tox21)
Results filed as inconclusive are left out. Activity calls are given as the source filed them. Unless noted, the call rests on the fitted dose curve; in most records, active means well fitted curve in the direction sought with a large enough effect in the repeat runs; inconclusive means weak or mixed curves; inactive means no such curve, though single readings can be large; an effect the other way counts as inactive or inconclusive.

Legend:
[1] = qHTS assay to identify aromatase inhibitors - cell viability counter screen (AID 743084);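 further: cells stimulated with testosterone during compound exposure; nearly all actives have a fitted effect of over 55% in size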
[2] = target: Aryl hydrocarbon receptor (Homo sapiens) (UniProt P35869); assay: qHTS assay to identify small molecule that activate the aryl hydrocarbon receptor (AhR) signaling pathway (AID 743085);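 further: HG2L7.5c1 human HepG2 liver cells with stably integrated DRE-driven firefly reporter; series mostly up to about 70 µM; nearly all actives have a fitted effect of over 15% in size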
Summary of the method: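 Reporter assay in engineered HepG2 line HG2L7.5c1, whose plasmid carries twenty dioxin responsive elements upstream of firefly luciferase. Treatment lasted 24 h at 37C; ONE-Glo luminescence gauged induction.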

[3] = qHTS assay to identify small molecule that activate the aryl hydrocarbon receptor (AhR) signaling pathway - cell viability counter screen (AID 743086);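 further: HepG2 liver cells carrying the AhR DRE luciferase reporter; series mostly up to about 70 µM; nearly all actives have a fitted effect of over 45% in size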
Summary of the method: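 HepG2-AhR-luc (HG2L7.5c1) cells, 4000/well, were preincubated 5 h at 37C, exposed to compound in qHTS format for 24 hr at 37C, then given CellTiter-Fluor for 30 min; viability was read as fluorescence in the reporter wells.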

[4] = target: Peroxisome proliferator-activated receptor gamma (Homo sapiens) (UniProt P37231); assay: qHTS assay to identify small molecule agonists of the peroxisome proliferator-activated receptor gamma (PPARg) signaling pathway (AID 743094; active means well fitted activation curve with a large enough effect in the signal ratio in the repeat runs, not every such curve was filed as active; the % refers to the signal ratio; further: potency means the concentration at half of the fitted maximal effect)
Summary of the method: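 Stably transfected HEK293H cells (GeneBLAzer PPARg UAS-bla) were incubated with test substances for 17 h at 37C after a 5 h pre-incubation; beta-lactamase activity was then detected by FRET substrate fluorescence.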

[5] = target: Peroxisome proliferator-activated receptor gamma (Homo sapiens) (UniProt P37231); assay: qHTS assay to identify small molecule antagonists of the peroxisome proliferator-activated receptor gamma (PPARg) signaling pathway (AID 743191; calls by dose curve; further: series mostly up to about 63 µM; nearly all actives have a fitted effect of over 30% in size)
Summary of the method: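 GeneBLAzer PPARg UAS-bla HEK293H cells carrying a UAS-driven beta-lactamase reporter were plated at 3000 cells/well, preincubated 5 h at 37C, then given compound for 17 h at 37C; LiveBLAzer B/G FRET substrate was read after 1 h at room temperature.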

[6] = qHTS assay to identify small molecule antagonists of the peroxisome proliferator-activated receptor gamma (PPARg) signaling pathway - cell viability counter screen (AID 743194); further: nearly all actives have a fitted effect of over 55% in size
Summary of the method: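 PPARg-UAS-bla HEK293H cells were plated, rested 5 h at 37 C, then treated with compounds plus rosiglitazone (50 nM final) for 17 h at 37 C; viability was then read by CellTiter-Glo luminescence after 30 min at room temperature.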

[7] = qHTS assay for small molecule agonists of the antioxidant response element (ARE) signaling pathway - cell viability counter screen (AID 743203; calls by dose curve; further: nearly all actives have a fitted effect of over 55% in size)
Summary of the method: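 Cells (ARE-bla HepG2, 2,000/well) receive DMSO-dissolved compounds after a 5 hrs rest. Plates incubate 16 hrs at 37C/5% CO2. CellTiter-Glo luminescence is then recorded after 30 min at room temperature.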

[8] = qHTS assay for small molecule activators of the heat shock response signaling pathway - cell viability counter screen (AID 743209); further: nearly all actives have a fitted effect of over 50% in size
Summary of the method: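 Quantitative HTS format, Tox21 10K library. HeLa cells carrying an HSE-driven beta-lactamase reporter were treated 5 h at 37 C, then assessed for viability by CellTiter-Glo luminescence.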

[9] = qHTS assay for small molecule activators of the heat shock response signaling pathway (AID 743210; active means well fitted activation curve with a large enough effect in the signal ratio in the repeat runs, with a control signal flat, not every such curve was filed as active; the % refers to the signal ratio; further: series mostly up to about 63 µM)
Summary of the method: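 HSE-bla HeLa cells (beta-lactamase reporter under heat shock response elements) were exposed to compounds for 5 h at 37 C, then loaded with LiveBLAzer B/G FRET substrate for 2.5 h at room temperature before fluorescence reading.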

[10] = qHTS assay to identify small molecule agonists of the peroxisome proliferator-activated receptor delta (PPARd) signaling pathway - cell viability counter screen (AID 743211); further: nearly all actives have a fitted effect of over 55% in size
Summary of the method: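 Multiplexed format: after the 2 h room-temperature LiveBLAzer B/G FRET step, CellTiter-Glo was added to the same wells. Luminescence after 30 min gave cell viability; compound exposure was 17 h at 37C.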

[11] = qHTS assay to identify small molecule antagonists of the peroxisome proliferator-activated receptor delta (PPARd) signaling pathway - cell viability counter screen (AID 743213); further: nearly all actives have a fitted effect of over 50% in size
Summary of the method: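 In this counter screen, HEK293H cells carrying a UAS-beta-lactamase reporter are co-treated with test compounds and 300 nM L165041 (final) for 17 h at 37 C; cell viability is quantified by CellTiter-Glo luminescence.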

[12] = qHTS assay to identify small molecule agonists of the farnesoid-X-receptor (FXR) signaling pathway - cell viability counter screen (AID 743218); further: nearly all actives have a fitted effect of over 45% in size
Summary of the method: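 In GeneBLAzer FXR-UAS-bla HEK 293T cells, compounds act for 16 h at 37 C. Cell viability is then scored in the reporter wells by CellTiter-Glo, 30 min at RT, luminescence.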

[13] = qHTS assay to identify small molecule antagonists of the farnesoid-X-receptor (FXR) signaling pathway - cell viability counter screen (AID 743221; active means well fitted cell-killing curve with a large enough effect in the repeat runs, not every such curve was filed as active; further: nearly all actives have a fitted effect of over 50% in size)
Summary of the method: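 CellTiter-Glo, 30 min RT, luminescence; same wells as the LiveBLAzer FRET read. Cells: FXR-UAS-bla HEK 293T. Treatment: compound with chenodeoxycholic acid 50 uM final, 16 h at 37 C.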

[14] = target: Vitamin D3 receptor (Homo sapiens) (UniProt P11473); assay: qHTS assay to identify small molecule agonists of the vitamin D receptor (VDR) signaling pathway (AID 743222; calls by dose curve)
Summary of the method: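 Agonist activity measured in VDR-bla reporter cells. Exposure 16 h, 37C, 5% CO2; detection by B/G FRET substrate, 2 h RT.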

[15] = target: Vitamin D3 receptor (Homo sapiens) (UniProt P11473); assay: qHTS assay to identify small molecule antagonists of the vitamin D receptor (VDR) signaling pathway (AID 743223; active means well fitted inhibition curve with a large enough effect in the signal ratio in the repeat runs, not every such curve was filed as active; the % refers to the signal ratio)
Summary of the method: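 After VDR-bla cells are plated and left 4 h at 37C, DMSO-dissolved compounds and 3 nM (final) calcitriol agonist are added. Incubation continues 16 h at 37C; FRET beta-lactamase substrate then develops 2 h at room temperature.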

[16] = qHTS assay for small molecule agonists of the antioxidant response element (ARE) signaling pathway (AID 743202; active means well fitted activation curve with a large enough effect in the signal ratio in the repeat runs, not every such curve was filed as active; the % refers to the signal ratio; further: potency means the concentration at half of the fitted maximal effect)
Summary of the method: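 Read-out: LiveBLAzer B/G FRET substrate fluorescence after 2 h at room temperature, following 16 h compound treatment at 37 C of HepG2 cells carrying an ARE-driven beta-lactamase reporter.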

[17] = target: Peroxisome proliferator-activated receptor delta (Homo sapiens) (UniProt Q03181); assay: qHTS assay to identify small molecule agonists of the peroxisome proliferator-activated receptor delta (PPARd) signaling pathway (AID 743212; calls by dose curve; further: potency means the concentration at half of the fitted maximal effect)
Summary of the method: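 GeneBLAzer PPARd UAS-bla HEK293H cells (beta-lactamase reporter under UAS control), plated and rested 5 h at 37 C, then exposed to compounds in DMSO at 37 C; LiveBLAzer B/G FRET substrate added, 2 h room temperature, fluorescence read.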

[18] = target: Peroxisome proliferator-activated receptor delta (Homo sapiens) (UniProt Q03181); assay: qHTS assay to identify small molecule antagonists of the peroxisome proliferator-activated receptor delta (PPARd) signaling pathway (AID 743215; active means well fitted inhibition curve with a large enough effect in the signal ratio in the repeat runs, not every such curve was filed as active; the % refers to the signal ratio;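 further: cells stimulated with agonist L165041 at 300 nM final during compound exposure; series mostly up to about 62 µM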)
Summary of the method: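 Antagonist-mode beta-lactamase reporter screen: HEK293H cells with UAS-bla under PPARd control, stimulated by 300 nM L165041 (final) alongside test compound for 17 h at 37 C, then FRET fluorescence after 2 h substrate incubation.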

[19] = target: Bile acid receptor (Homo sapiens) (UniProt Q96RI1); assay: qHTS assay to identify small molecule antagonists of the farnesoid-X-receptor (FXR) signaling pathway (AID 743217; active means well fitted inhibition curve with a large enough effect in the signal ratio in the repeat runs, not every such curve was filed as active; the % refers to the signal ratio)
Summary of the method: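 Beta-lactamase reporter under UAS control in HEK 293T cells; compound exposure 16 h at 37 °C in the presence of chenodeoxycholic acid (50 uM final); signal from B/G FRET substrate after 2 h at room temperature.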

[20] = target: Bile acid receptor (Homo sapiens) (UniProt Q96RI1); assay: qHTS assay to identify small molecule agonists of the farnesoid-X-receptor (FXR) signaling pathway (AID 743220; active means well fitted activation curve with a large enough effect in the signal ratio in the repeat runs, not every such curve was filed as active; the % refers to the signal ratio)
Summary of the method: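 Beta-lactamase reporter under UAS control in GeneBLAzer FXR HEK 293T cells (5000/well) measured with LiveBLAzer FRET substrate after 2 h at room temperature. Compound exposure lasted 16 h at 37C.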

Measured: Potency

Sequence of Vitamin D3 receptor (Homo sapiens) (P11473 whole entry, looked up): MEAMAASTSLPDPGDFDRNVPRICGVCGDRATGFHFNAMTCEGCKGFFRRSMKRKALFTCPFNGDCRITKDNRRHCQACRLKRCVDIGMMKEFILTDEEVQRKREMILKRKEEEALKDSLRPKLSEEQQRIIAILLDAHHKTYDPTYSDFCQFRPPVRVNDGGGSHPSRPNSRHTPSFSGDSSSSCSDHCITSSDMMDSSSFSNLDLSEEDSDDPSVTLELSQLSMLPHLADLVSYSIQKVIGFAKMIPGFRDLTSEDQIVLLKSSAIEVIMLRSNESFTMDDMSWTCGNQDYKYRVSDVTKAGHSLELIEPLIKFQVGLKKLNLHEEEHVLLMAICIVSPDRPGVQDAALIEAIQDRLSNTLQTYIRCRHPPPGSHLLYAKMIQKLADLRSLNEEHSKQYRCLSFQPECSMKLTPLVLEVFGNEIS
Sequence of Peroxisome proliferator-activated receptor delta (Homo sapiens) (Q03181 whole entry, looked up): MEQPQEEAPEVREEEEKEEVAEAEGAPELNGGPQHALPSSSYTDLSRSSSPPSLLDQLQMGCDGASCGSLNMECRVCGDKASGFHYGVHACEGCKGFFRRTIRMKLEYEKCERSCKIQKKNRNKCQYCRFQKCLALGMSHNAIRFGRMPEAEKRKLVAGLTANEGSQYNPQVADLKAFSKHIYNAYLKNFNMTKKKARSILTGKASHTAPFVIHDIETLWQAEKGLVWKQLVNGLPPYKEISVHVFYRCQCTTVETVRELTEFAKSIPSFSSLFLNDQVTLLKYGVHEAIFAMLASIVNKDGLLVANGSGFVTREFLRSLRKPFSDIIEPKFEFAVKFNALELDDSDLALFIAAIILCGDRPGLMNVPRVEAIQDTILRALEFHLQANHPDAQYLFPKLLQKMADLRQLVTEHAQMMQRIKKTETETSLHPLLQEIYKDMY
Sequence of Peroxisome proliferator-activated receptor gamma (Homo sapiens) (P37231 whole entry, looked up): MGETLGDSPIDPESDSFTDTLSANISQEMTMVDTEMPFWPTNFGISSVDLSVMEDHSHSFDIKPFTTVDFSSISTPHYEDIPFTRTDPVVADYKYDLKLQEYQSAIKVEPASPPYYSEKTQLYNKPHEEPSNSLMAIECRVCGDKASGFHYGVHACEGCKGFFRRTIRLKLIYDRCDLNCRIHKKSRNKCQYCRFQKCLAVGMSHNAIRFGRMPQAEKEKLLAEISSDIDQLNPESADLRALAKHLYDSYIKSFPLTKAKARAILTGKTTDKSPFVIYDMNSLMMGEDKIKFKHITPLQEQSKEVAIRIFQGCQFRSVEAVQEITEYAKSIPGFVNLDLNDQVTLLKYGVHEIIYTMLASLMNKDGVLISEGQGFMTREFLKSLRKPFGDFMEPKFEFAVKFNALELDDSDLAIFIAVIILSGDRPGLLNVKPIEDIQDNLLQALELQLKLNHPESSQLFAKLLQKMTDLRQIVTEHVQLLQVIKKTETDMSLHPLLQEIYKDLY
Sequence of Aryl hydrocarbon receptor (Homo sapiens) (P35869 whole entry, looked up): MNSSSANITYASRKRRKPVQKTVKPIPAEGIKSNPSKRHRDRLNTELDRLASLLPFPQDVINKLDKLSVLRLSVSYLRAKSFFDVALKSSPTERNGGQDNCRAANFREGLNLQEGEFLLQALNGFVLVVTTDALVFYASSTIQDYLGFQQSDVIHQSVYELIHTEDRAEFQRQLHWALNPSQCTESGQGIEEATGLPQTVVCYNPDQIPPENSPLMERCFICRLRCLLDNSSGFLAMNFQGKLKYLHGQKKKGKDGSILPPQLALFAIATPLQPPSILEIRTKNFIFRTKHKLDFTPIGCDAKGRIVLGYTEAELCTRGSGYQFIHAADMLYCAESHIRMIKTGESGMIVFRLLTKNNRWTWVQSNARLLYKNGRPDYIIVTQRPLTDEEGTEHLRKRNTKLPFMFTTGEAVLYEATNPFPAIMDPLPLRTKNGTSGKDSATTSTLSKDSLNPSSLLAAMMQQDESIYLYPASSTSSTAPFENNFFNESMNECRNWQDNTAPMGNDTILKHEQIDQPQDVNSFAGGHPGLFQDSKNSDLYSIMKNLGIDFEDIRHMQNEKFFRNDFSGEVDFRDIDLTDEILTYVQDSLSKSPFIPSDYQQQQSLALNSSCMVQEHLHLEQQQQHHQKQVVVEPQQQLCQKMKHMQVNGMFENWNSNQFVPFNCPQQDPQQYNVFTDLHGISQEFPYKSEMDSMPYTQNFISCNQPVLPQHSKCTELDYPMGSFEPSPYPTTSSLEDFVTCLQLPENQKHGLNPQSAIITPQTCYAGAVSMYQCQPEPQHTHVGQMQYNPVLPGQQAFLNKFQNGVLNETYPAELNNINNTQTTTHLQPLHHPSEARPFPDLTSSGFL
Sequence of Bile acid receptor (Homo sapiens) (Q96RI1 whole entry, looked up): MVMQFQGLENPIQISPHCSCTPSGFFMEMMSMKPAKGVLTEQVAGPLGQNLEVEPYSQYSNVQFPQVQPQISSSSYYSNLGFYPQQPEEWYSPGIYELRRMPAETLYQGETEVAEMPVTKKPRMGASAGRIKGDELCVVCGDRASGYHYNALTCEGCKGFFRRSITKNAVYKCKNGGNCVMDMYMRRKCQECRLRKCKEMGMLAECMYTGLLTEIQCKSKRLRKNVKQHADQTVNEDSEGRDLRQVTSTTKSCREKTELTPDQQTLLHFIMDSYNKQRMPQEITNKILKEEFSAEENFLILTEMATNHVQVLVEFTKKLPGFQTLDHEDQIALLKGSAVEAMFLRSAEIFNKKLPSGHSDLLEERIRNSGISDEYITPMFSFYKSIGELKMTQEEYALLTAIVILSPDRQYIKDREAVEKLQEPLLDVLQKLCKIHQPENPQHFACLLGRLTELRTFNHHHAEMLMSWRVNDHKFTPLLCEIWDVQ

Cc1ccco1
inactive: [1] | [2] | [3] | [4] | [5] | [6] | [7] | [8] | [9] | [10] | [11] | [12] | [13] | [14] | [15]

CCC(C)(C)OC
inactive: [1] | [2] | [3] | [4] | [5] | [16] | [7] | [9] | [10] | [17] | [11] | [18] | [19] | [12] | [20] | [13]

O=c1[nH]ncc2ccccc12
inactive: [1] | [2] | [3] | [4] | [5] | [6] | [16] | [7] | [8] | [10] | [17] | [11] | [18] | [12] | [13] | [14] | [15]

C1C[C@@H]2[C@H]3CC[C@H](C3)[C@@H]2C1
inactive: [1] | [2] | [3] | [4] | [5] | [6] | [16] | [7] | [8] | [9] | [10] | [11] | [18] | [12] | [13] | [14] | [15]

CCC(=O)C1CC(C(C)C)CC=C1C (stereo unspecified)
inactive: [1] | [2] | [3] | [4] | [5] | [6] | [16] | [7] | [8] | [9] | [10] | [17] | [11] | [12] | [13]

CCCCCCCC/C=C\CCCCCCCCO
inactive: [1] | [2] | [3] | [4] | [5] | [6] | [16] | [7] | [8] | [9] | [10] | [17] | [11] | [18] | [12] | [13] | [14] | [15]

CCOC(=O)OC(C)OC(=O)[C@@H]1N2C(=O)[C@@H](NC(=O)[C@H](N)c3ccccc3)[C@H]2SC1(C)C (stereo partly specified)
inactive: [1] | [2] | [3] | [4] | [6] | [16] | [7] | [8] | [9] | [17] | [11] | [18] | [19] | [12] | [20] | [13] | [14] | [15]

CC1(C)S[C@@H]2[C@H](NC(=O)C(c3ccccc3)S(=O)(=O)O)C(=O)N2[C@H]1C(=O)O (stereo partly specified)
inactive: [1] | [2] | [3] | [5] | [6] | [7] | [8] | [9] | [11] | [13] | [14] | [15]

Cc1cscn1
inactive: [1] | [2] | [3] | [4] | [6] | [16] | [7] | [9] | [10] | [17] | [11] | [18] | [12] | [13] | [14] | [15]

COc1ccccc1Oc1c(NS(=O)(=O)c2ccc(C(C)(C)C)cc2)nc(-c2ncccn2)nc1OCCO
inactive: [1] | [2] | [3] | [4] | [7] | [8] | [10] | [17] | [11] | [18] | [12] | [13] | [15]

CCN(CC)CCNC(=O)COc1ccc(OC)cc1
inactive: [1] | [2] | [3] | [5] | [6] | [16] | [7] | [8] | [10] | [17] | [11] | [19] | [12] | [20] | [13] | [14] | [15]

C=C1c2cccc(O)c2C(O)=C2C(=O)[C@]3(O)C(O)=C(C(N)=O)C(=O)[C@@H](N(C)C)[C@@H]3[C@@H](O)[C@H]12
inactive: [1] | [2] | [3] | [4] | [16] | [8] | [9] | [10] | [17] | [11] | [18] | [19] | [20] | [13] | [14]

CN1C(C(=O)Nc2ccccn2)=C(O)c2sccc2S1(=O)=O
inactive: [1] | [2] | [3] | [5] | [6] | [16] | [7] | [8] | [10] | [17] | [11] | [18] | [12] | [13]

CC(CCC(=O)O)C(=O)O (stereo unspecified)
inactive: [1] | [2] | [3] | [4] | [5] | [8] | [9] | [10] | [17] | [11] | [18] | [19] | [12] | [20] | [13]

Nc1ncnc2c1ncn2[C@H]1CC[C@@H](CO)O1
inactive: [1] | [2] | [3] | [4] | [6] | [16] | [7] | [8] | [9] | [10] | [17] | [18] | [19] | [20] | [13] | [14] | [15]

C=C(C)CCCC(C)CCO (stereo unspecified)
inactive: [1] | [2] | [3] | [4] | [6] | [8] | [9] | [17] | [11] | [13]

COC(=O)CCS
inactive: [1] | [2] | [3] | [5] | [16] | [7] | [8] | [9] | [10] | [17] | [11] | [18] | [13] | [14] | [15]

O=Cc1c2ccccc2c(Cl)c2ccccc12
active: [4] 9.53 µM | [16] 29.9 µM | [17] 10.7 µM
inactive: [1] | [2] | [3] | [6] | [7] | [8] | [10] | [11] | [18] | [12] | [13] | [14] | [15]
